Reference: PubChem BioAssay (NCATS)
Records with an inconclusive call do not appear. Activity calls are given as the source filed them. Unless noted, calls come from the whole dose curve; as a rule, active = well fitted cell-killing curve with a large enough effect; inconclusive = small, poorly fitted or top-dose-only effect; inactive = flat fitted curve, though single readings scatter.

Key:
[1] = Cell Viability - LYMP2-025 (AID 976); note: series mostly up to about 92 µM
Method in brief: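 Human lymphoblastoid LYMP2-025 cells, 2500/well, exposed 24 h at 37 C in complete medium in 1536-well qHTS. Viability as cellular ATP by CellTiter-Glo luminescence; AC50 from Hill fits of concentration-response data.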

[2] = Cell Viability - LYMP2-002 (AID 977); note: potency is the fitted concentration of half-maximal effect
Method in brief: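 Luminescent ATP readout (CellTiter-Glo, 30 min room temperature) after 24 h compound exposure at 37 C of a human lymphoblastoid line, 2500 cells/well. AC50 values derived by standard Hill fitting of qHTS concentration-response data.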

[3] = Cell Viability - LYMP2-006 (AID 978); note: nearly all actives have a fitted effect of over 60% in size; note: potency is the fitted concentration of half-maximal effect
Method in brief: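 Concentration-dependent loss of intracellular ATP in a human lymphoblastoid line after 24 hr treatment at 37 C was measured by CellTiter-Glo luminescence, with AC50 values obtained from standard Hill-equation modelling.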

[4] = Cell Viability - LYMP2-007 (AID 979);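 note: cells exposed to compound for 24 h before reading; nearly all actives have a fitted effect of over 60% in size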; note: potency is the fitted concentration of half-maximal effect
Method in brief: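 Human lymphoblastoid LYMP2-007 cells (2500/well) preincubated 5 h at 37 C, then treated 24 h at 37 C in complete medium. Viability by CellTiter-Glo ATP luminescence after 30 min at room temperature; AC50 from Hill fits.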

[5] = Cell Viability - LYMP2-008 (AID 980); note: nearly all actives have a fitted effect of over 60% in size; note: potency is the fitted concentration of half-maximal effect
Method in brief: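 LYMP2-008 lymphoblastoid cells (2500/well) plated 5 h, then treated 24 h at 37 C in complete medium. Viability read as intracellular ATP by CellTiter-Glo luminescence after 30 min at room temperature; AC50 from Hill fits.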

[6] = Cell Viability - LYMP2-010 (AID 981); note: nearly all actives have a fitted effect of over 55% in size; note: potency is the fitted concentration of half-maximal effect
Method in brief: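 Human lymphoblastoid LYMP2-010 cells (2500/well) treated 24 h at 37 C in complete medium; viability read as intracellular ATP by CellTiter-Glo luminescence. AC50 from Hill fits of concentration-response data; tetraoctylammonium bromide positive control.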

[7] = Cell Viability - LYMP2-012 (AID 982);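 note: cellular ATP by luciferase luminescence where a drop means cytotoxicity; cells exposed to compound for one day before reading; nearly all actives have a fitted effect of over 55% in size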
[8] = Cell Viability - LYMP2-014 (AID 983); note: nearly all actives have a fitted effect of over 50% in size; note: potency is the fitted concentration of half-maximal effect
Method in brief: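 LYMP2-014 human lymphoblastoid cells, 2500/well, treated 24 h at 37 C in complete medium; viability by CellTiter-Glo ATP luminescence after 30 min at room temperature. AC50 from Hill fits of qHTS concentration-response; tetraoctylammonium bromide positive control.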

[9] = Cell Viability - LYMP2-016 (AID 984); note: nearly all actives have a fitted effect of over 55% in size
Method in brief: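 Acute toxicity in a Coriell human lymphoblastoid line is scored as loss of intracellular ATP over 24 h of treatment in complete medium. CellTiter-Glo signal is fitted across concentrations with the Hill equation to give AC50.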

[10] = Cell Viability - LYMP2-018 (AID 985);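 note: compound exposure lasted 24 hr at 37 °C; nearly all actives have a fitted effect of over 50% in size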
Method in brief: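 Human lymphoblastoid LYMP2-018 cells, 2500/well, settled 5 hr at 37 C then exposed to compound 24 hr at 37 C; intracellular ATP measured by CellTiter-Glo luminescence. AC50 from Hill-equation concentration-response fits.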

[11] = Cell Viability - LYMP2-020 (AID 986); note: series mostly up to about 92 µM; nearly all actives have a fitted effect of over 55% in size
Method in brief: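 Human lymphoblastoid LYMP2-020 cells (2500/well) preincubated 5 h at 37 C, then treated 24 h at 37 C. Viability measured as intracellular ATP by CellTiter-Glo luminescence after 30 min at room temperature; AC50 from Hill fits.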

[12] = Cell Viability - LYMP2-022 (AID 987); note: nearly all actives have a fitted effect of over 55% in size; note: potency is the fitted concentration of half-maximal effect
Method in brief: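 LYMP2-022 lymphoblastoid cells (2500/well, complete medium) were treated with compounds for 24 hours at 37 C; intracellular ATP was then read by CellTiter-Glo luminescence after 30 min at room temperature. AC50 values were derived from Hill-equation fits.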

[13] = Cell Viability - LYMP2-024 (AID 988); note: nearly all actives have a fitted effect of over 60% in size; note: potency is the fitted concentration of half-maximal effect
Method in brief: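 Human lymphoblastoid LYMP2-024 cells (2500/well) rested 5 hr, then treated with compound for 24 hr at 37 C in complete medium. Viability was measured as intracellular ATP by CellTiter-Glo luminescence. AC50 values came from Hill-equation fits.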

[14] = Cell Viability - LYMP2-026 (AID 989); note: nearly all actives have a fitted effect of over 50% in size
Method in brief: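 Human lymphoblastoid LYMP2-026 cells, 2500/well, exposed to compound 24 h at 37 C in complete medium. Viability as intracellular ATP by CellTiter-Glo luminescence; AC50 from Hill fits of qHTS concentration-response.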

[15] = Cell Viability - LYMP1-002 - Assay at 24 hr (AID 993); note: potency is the fitted concentration of half-maximal effect
Method in brief: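 Human lymphoblastoid LYMP1-002 cells (2500/well) treated 24 h at 37 °C; viability as intracellular ATP by CellTiter-Glo luminescence. Tetraoctylammonium bromide as positive control; AC50 from Hill-equation fits of qHTS concentration-response.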

[16] = Cell Viability - LYMP1-002 - Assay at 40 hr (AID 994); note: nearly all actives have a fitted effect of over 60% in size; note: potency is the fitted concentration of half-maximal effect
Method in brief: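 LYMP1-002 human lymphoblastoid cells (2500/well, complete medium) were treated with compounds for 40 hr at 37 C. Intracellular ATP was measured by CellTiter-Glo luminescence, and AC50 values came from Hill-equation fits of concentration-response data; tetraoctylammonium bromide was the positive control.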

[17] = qHTS Assay for Identification of Small Molecule Inducers of Hypoxia Response (AID 2120; active = well fitted curve in the direction sought with a large enough effect in the signal ratio, with a control signal flat, not every such curve was filed as active; the % refers to the signal ratio)
Method in brief: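 HRE-bla ME-180 cells in Opti-MEM with 0.5% dialyzed FBS, pre-plated 4-5 h, then compound titration for 17 h at 37 degrees Celsius. CCF4 loaded 2.5 h at room temperature; 460/530 nm ratio gave %Activity and AC50 for induction.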

Measured: Potency

CC(=O)OCCC(C)C
inactive: all assays above

O=C(O)c1ccccc1[N+](=O)[O-]
inactive: all assays above

CCN(C(=O)N(CC)c1ccccc1)c1ccccc1
not listed: [14]
inactive: all other assays above

O=C(O)c1ccccc1Cl
not listed: [14]
inactive: all other assays above

ON=C1CCCCC1
not listed: [15]
inactive: all other assays above

Cc1cc(C2(c3cc(C)c(O)cc3C)OS(=O)(=O)c3ccccc32)c(C)cc1O
not listed: [10]
inactive: all other assays above

CC(=O)OC(C)=O
not listed: [15]
inactive: all other assays above

COC(=O)c1ccccc1
not listed: [14]
inactive: all other assays above

CC1=C(/C=C/C(C)=C/C=C/C(C)=C\C=O)C(C)(C)CCC1
inactive: [17]
active: [2] 50.1 µM | [3] 50.1 µM | [4] 50.1 µM | [5] 50.1 µM | [6] 39.8 µM | [8] 63.1 µM | [12] 39.8 µM | [13] 31.6 µM | [15] 63.1 µM | [16] 50.1 µM
